Results on 39 compounds are retold here after the supplement of paper PMC6522484.

Counter-ions that a name gives are not always drawn. ± gives the standard deviation of the averaged measurements.

The experiment has as its system HCT116. The experiment is described as follows: TCF/Wnt firefly luciferase reporter signal relative to plate median (fraction of plate median); higher = higher Wnt reporter signal. Conditions: 10 µM; treatment time 24 h; reporter: TCF4/Wnt. Put shortly:
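Each value averages two independent replicates in which the well signal was normalised to the plate median (webcellHTS2, additive, without log transformation). The signal was firefly luciferase or CellTiterGlo luminescence, read on parallel plates with a Tecan F500. The cells were colorectal cancer lines with stable lentiviral TCF/Wnt firefly luciferase reporters in 384-well plates, dosed 24 h after seeding with kinase inhibitor library compounds at a final 10 µM for 24 h.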
(A reporter such as luciferase makes a cellular process visible.)
Consider `O=C(NOC[C@H](O)CO)c1ccc(F)c(F)c1Nc1ccc(I)cc1F`, for which the “TCF/Wnt firefly luciferase reporter signal” value was found to be 1.06 ± 0.028. For `Cc1cnc(Nc2ccc(N3CCN(C)CC3)cc2)nc1Nc1cccc(S(=O)(=O)NC(C)(C)C)c1`, the “TCF/Wnt firefly luciferase reporter signal” value was 2.98 ± 0.97. Turning to `N#CCNC(=O)c1ccc(-c2ccnc(Nc3ccc(N4CCOCC4)cc3)n2)cc1`, the “TCF/Wnt firefly luciferase reporter signal” value was 1.31 ± 0.25. `COc1ccc2c(OCc3nnc4ccc(-c5ccccc5)nn34)ccnc2c1`: the “TCF/Wnt firefly luciferase reporter signal” value came to 1.26 ± 0.035. Under `Oc1cc(O)cc(/C=C/c2ccc(O)c(O)c2)c1` [Piceatannol] stands 1.455 ± 0.0071; under `CN1CC[C@H](c2c(O)cc(O)c3c(=O)cc(-c4ccccc4Cl)oc23)[C@H](O)C1` [Flavopiridol hydrochloride], 0.196 ± 0.047; under `CO[C@H]1C[C@@H]2CC[C@@H](C)[C@@](O)(O2)C(=O)C(=O)N2CCCC[C@H]2C(=O)O[C@H]([C@H](C)C[C@@H]2CC[C@@H](O)[C@H](OC)C2)CC(=O)[C@H](C)/C=C(\C)[C@@H](O)[C@@H](OC)C(=O)[C@H](C)C[C@H](C)/C=C/C=C/C=C/1C` [Rapamycin (Sirolimus)], 1.38 ± 0.42. The same measure for `CC(=O)Nc1nc(C)c(-c2ccc(Cl)c(S(=O)(=O)NCCO)c2)s1`: 1.09 ± 0.085. Consider `O=C1NC(=O)[C@@H](c2cn3c4c(cccc24)CCC3)[C@@H]1c1c[nH]c2ccccc12` [ARQ 197 (Tivantinib)], for which the “TCF/Wnt firefly luciferase reporter signal” value stood at 0.241 ± 0.028.

As for `CCC(=O)N1CCN(c2ccc(-n3c(=O)ccc4cnc5ccc(-c6cnc7ccccc7c6)cc5c43)cc2C(F)(F)F)CC1` [Torin 1], the “TCF/Wnt firefly luciferase reporter signal” value was 0.44 ± 0.096. Under `O=C1NC(=O)/C(=C\c2ccc3nccnc3c2)S1` stands 1.96 ± 0.18. Turning to `O=C1NC(=O)C(c2ccccc2[N+](=O)[O-])=C1Nc1ccc(O)c(Cl)c1`, the “TCF/Wnt firefly luciferase reporter signal” value came out at 2.56 ± 0.96.

In the case of `CCn1c(-c2nonc2N)nc2c(C#CC(C)(C)O)ncc(OC[C@H]3CCCNC3)c21`, the “TCF/Wnt firefly luciferase reporter signal” value was determined as 1.65 ± 0.41. The same measure for `O=C1NCCc2[nH]c(-c3ccncc3)cc21`: 0.222 ± 0.0085. Under `Cc1ccc(NC(=O)c2ccc(CN3CCN(C)CC3)cc2)cc1Nc1nccc(-c2cccnc2)n1` [Imatinib Mesylate] stands 1.32 ± 0.47; under `Cc1[nH]c(/C=C2\C(=O)Nc3ccccc32)c(C)c1CCC(=O)O`, 1.4 ± 0.59. Under `CC(=O)Nc1cccc(-n2c(=O)n(C3CC3)c(=O)c3c(Nc4ccc(I)cc4F)n(C)c(=O)c(C)c32)c1` stands 1.32 ± 0.58; under `COc1cc2c(Oc3ccc(NC(=O)C4(C(=O)Nc5ccc(F)cc5)CC4)cc3F)ccnc2cc1OCCCN1CCOCC1`, 1.2 ± 0.28. In the case of `O=C(NC1CCNCC1)c1n[nH]cc1NC(=O)c1c(Cl)cccc1Cl`, the “TCF/Wnt firefly luciferase reporter signal” value was 0.226 ± 0.018. The same measure for `C#Cc1cccc(Nc2ncnc3cc(OCCOC)c(OCCO)cc23)c1` [OSI-420 (Desmethyl Erlotinib)]: 0.465 ± 0.3; for `CN(C)CCOc1ccc(-c2nc(-c3ccncc3)c(-c3ccc4c(c3)CC/C4=N\O)[nH]2)cc1`: 1.19 ± 0.24.

As to `NC(=O)Nc1sc(-c2ccc(F)cc2)cc1C(N)=O`, the “TCF/Wnt firefly luciferase reporter signal” value turned out to be 1.39 ± 0.2.

Regarding `COc1cc2c(Oc3ccc4[nH]c(C)cc4c3F)ncnc2cc1OCCCN1CCCC1` [Cediranib (AZD2171)], the “TCF/Wnt firefly luciferase reporter signal” value was 0.354 ± 0.15. Under `C=CC(=O)Nc1cccc(Sc2nc(Nc3ccc(N4CCN(C)CC4)cc3)ncc2Cl)c1` stands 1.64 ± 0.67; under `COc1cc(Nc2ncc(F)c(Nc3ccc4c(n3)NC(=O)C(C)(C)O4)n2)cc(OC)c1OC` [R406(free base)], 1.38 ± 0.37. Under `O=C(Nc1cc(C(F)(F)F)cc(C(F)(F)F)c1)c1cc(Cl)ccc1O` stands 0.133 ± 0.072; under `Cc1cc(C(=O)NOCCO)c(Nc2ccc(I)cc2F)n(C)c1=O`, 1.17 ± 0.13; under `O=C(NC[C@H](O)CO)c1ccncc1Nc1ccc(I)cc1F`, 1.18 ± 0.32.

As to `CNC(=O)c1ccccc1Nc1nc(Nc2ccc(N3CCOCC3)cc2OC)ncc1Cl`, the “TCF/Wnt firefly luciferase reporter signal” value was 1.22 ± 0.28. As for `CC(C)(C)c1cnc(CSc2cnc(NC(=O)C3CCNCC3)s2)o1`, the “TCF/Wnt firefly luciferase reporter signal” value turned out to be 0.228 ± 0.0071. The same measure for `COc1ccc(S(=O)(=O)N(C(C)=O)c2ccccc2/C=C/c2cc[n+]([O-])cc2)cc1`: 0.278 ± 0.0071; for `Cn1cc(C2=C(c3ccc(Cl)cc3Cl)C(=O)NC2=O)c2ccccc21`: 1.56 ± 0.61. `Cn1cnc2c(F)c(Nc3ccc(Br)cc3Cl)c(C(=O)NOCCO)cc21` [AZD6244 (Selumetinib)]: the “TCF/Wnt firefly luciferase reporter signal” value was found to be 0.99 ± 0.52. The same measure for `O=c1cc(N2CCOCC2)oc2c(-c3ccccc3)cccc12`: 1.62 ± 0.3. As for `O=C(O)c1ccc(Nc2ncc3c(n2)-c2ccc(Cl)cc2C(c2c(F)cccc2F)=NC3)cc1`, the “TCF/Wnt firefly luciferase reporter signal” value is 1.375 ± 0.0071. The same measure for `Nc1ccc(-c2ccc3ncc4ccc(=O)n(-c5cccc(C(F)(F)F)c5)c4c3c2)cn1` [Torin 2]: 0.641 ± 0.073; for `CCn1nnc2c(N3CCOCC3)nc(-c3ccc(NC(=O)Nc4ccc(C(=O)N5CCN(C)CC5)cc4)cc3)nc21`: 0.59 ± 0.19; for `N#C/C(=C\c1ccc(O)c(O)c1)C(=O)NCc1ccccc1`: 1.1 ± 0.021. On to `COc1cc2ncnc(Nc3cccc(Br)c3)c2cc1OC`, for which the “TCF/Wnt firefly luciferase reporter signal” value was 0.911 ± 0.11.
